# Data taken from PubChem BioAssay (EPA / NIEHS).
# Inconclusive results are not listed. Activity calls are given as the source filed them. How the source made its calls, unless noted: active means hit-call score of the fitted dose curve at least 0.9, where 1 is the maximum; inactive means score below 0.9.
# Experiments:
# [1] = UKN2_HCS_IMR90_neural_migration: University of Konstanz (UKN) Leist Lab Neural Crest Cell Migration Assay in human induced IMR90 Pluripotent Stem Cells (UKN2) (AID 2284204); conditions: actives raise or lower the signal
# Outline: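 High-content imaging of calcein-AM and Hoechst stained cells quantifies migration into a stopper-defined gap after 24 h compound exposure. Neural crest cells from IMR90 iPSC migrated 24 h in EGF/FGF N2-S medium before dosing; DMSO baseline.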
# [2] = UKN4_HCS_LUHMES_neurite_outgrowth: University of Konstanz (UKN) Leist Lab Neurite Outgrowth Assay in human LUHMES cells (UKN4) (AID 2284206); conditions: actives raise or lower the signal
# Outline: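 Human LUHMES cells were differentiated for two days, replated and treated with chemicals for 24 h. Neurite outgrowth was quantified as calcein-stained neurite area by HCS imaging, fitted bidirectionally relative to DMSO.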
# [3] = IUF_NPC1b_proliferation_BrdU_72hr: Leibniz Research Institute for Environmental Medicine (IUF) 72-hour Neural Progenitor Cell Bromodeoxyuridine (BrdU) Proliferation Assay (NPC1b) (AID 2284207)
# Outline: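 Human fetal cortex-derived (GW 16-19) neural progenitor spheres, 0.25-0.35 mm, one per well in EGF/FGF proliferation medium, exposed to compound for 72 h at 37C, pH 7.2-7.6. BrdU incorporation over the final 16 h read by luminescence ELISA, relative to DMSO.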
# [4] = IUF_NPC1a_proliferation_area_72hr: Leibniz Research Institute for Environmental Medicine (IUF) 72-hour Neural Progenitor Cell Proliferation Area Assay (NPC1a) (AID 2284208)
# Outline: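 Single 0.25–0.35 mm human fetal neural progenitor spheres in proliferation medium with EGF and FGF, exposed 72 h from plating without renewal at 37C, pH 7.2-7.6. Sphere area growth measured by automated phase-contrast imaging, relative to DMSO.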
# [5] = IUF_NPC1_viability_72hr: Viability Assessment at 72 hours in the Leibniz Research Institute for Environmental Medicine (IUF) Neural Progenitor Cell Proliferation Assay (NPC1) (AID 2284209)
# Outline: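 Spheres of primary human neural progenitors were plated singly in proliferation medium and treated for 72 h. Mitochondrial reduction of resazurin was then measured by fluorescence and analysed against DMSO controls.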
# [6] = CCTE_Mundy_HCI_Cortical_Synap_Neur_Matur_NeuriteSpotCountPerNeuriteLength: CCTE's Synaptogenesis and Neurite Maturation Assay in rat cortical cells for Neurite Spot Count per Neurite Length, Mundy Lab (AID 2284210)
# Outline: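 Synaptophysin spots per unit neurite length, measured by automated imaging of MAP2/synaptophysin/Hoechst-stained neurons. Cultures from rat cortex received chemical at DIV 7 with media change through DIV 12; glial growth arrested by AraC at DIV 5; DMSO baseline.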
# [7] = CCTE_Mundy_HCI_Cortical_NOG_NeuriteLength: CCTE's Neurite Outgrowth Assay in rat cortical cells for Neurite Length, Mundy Lab (AID 2284213);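 further: neurites imaged about 48 to 50 h after chemical exposure began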
# Outline: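 First, rat primary cortical cells were plated and, 2 h later, given test chemical as a 1/10 dilution. Finally, βIII-tubulin immunostaining enabled automated imaging of neurite length.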
# [8] = CCTE_Mundy_HCI_Cortical_Synap_Neur_Matur_NeuriteSpotCountPerNeuron: CCTE's Synaptogenesis and Neurite Maturation Assay in rat cortical cells for Neurite Spot Count per Neuron Count, Mundy Lab (AID 2284215)
# Outline: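 Rat primary cortical cultures given AraC at DIV 5, dosed from DIV 7 to DIV 12 with media change. Fixed, stained for MAP2, synaptophysin and Hoechst; neurite-associated synaptophysin puncta per neuron quantified by high-content imaging versus DMSO.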
# [9] = CCTE_Mundy_HCI_Cortical_Synap_Neur_Matur_SynapseCount: CCTE's Synaptogenesis and Neurite Maturation Assay in rat cortical cells for Synapse Count, Mundy Lab (AID 2284218)
# Outline: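 Cells were plated, allowed 2 hr to attach, treated with AraC at DIV 5, then exposed to chemicals from DIV 7 until DIV 12. After fixation and MAP2/synaptophysin immunolabelling, synapses per neuron were quantified by automated imaging against DMSO.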
# [10] = CCTE_Mundy_HCI_hN2_NOG_NeuriteCount: CCTE's Neurite Outgrowth Assay in human hN2 cells for Neurite Count, Mundy Lab (AID 2284219; active means hit-call score of the fitted dose curve at least 0.9, where 1 is the maximum)
# Outline: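 In this morphology assay, hNP1-derived neurons received test chemical 2 h post-plating and were fixed two days later in warm paraformaldehyde/sucrose containing Hoechst 33342. Neurites, labelled by rabbit anti-βIII-tubulin (1:800) and Alexa Fluor-488 (1:500), were counted automatically.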
# [11] = CCTE_Mundy_HCI_hN2_NOG_NeuriteLength: CCTE's Neurite Outgrowth Assay in human hN2 cells for Neurite Length, Mundy Lab (AID 2284220; active means hit-call score of the fitted dose curve at least 0.9, where 1 is the maximum)
# Outline: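 Plate hNP1-derived neurons, then add chemical 2 h later as a 1/10 dilution. Stain with anti-βIII-tubulin then Alexa Fluor-488 secondary, and image automatically to measure neurite length.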
# [12] = CCTE_Mundy_HCI_hN2_NOG_NeuronCount: CCTE's Neurite Outgrowth Assay in human hN2 cells for Neuron Count, Mundy Lab (AID 2284221; active means hit-call score of the fitted dose curve at least 0.9, where 1 is the maximum)
# Outline: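 Read-out is the number of betaIII-tubulin-positive neurons imaged by automated high-content analysis, with DMSO as negative control.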
# [13] = CCTE_Mundy_HCI_Cortical_Synap_Neur_Matur_CellBodySpotCount: CCTE's Synaptogenesis and Neurite Maturation Assay in rat cortical cells for Cell Body Spot Count, Mundy Lab (AID 2284223)
# Outline: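 Primary rat cortical cultures, AraC added at DIV 5; dosed DIV 7 through DIV 12 […]. Fixed, stained for MAP2 and synaptophysin with Hoechst; cell body-associated synaptophysin puncta per neuron counted by high-content imaging, loss vs DMSO.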
# [14] = UKN4_HCS_LUHMES_cell_viability: Viability Assessment in the University of Konstanz (UKN) Leist Lab Neurite Outgrowth Assay in human LUHMES cells (UKN4) (AID 2284232)
# Outline: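 Cells switched to differentiation medium at day 0, replated on day 2 in medium lacking cAMP and GDNF, and compound-treated once attached. Live staining began 23.5 h later, imaging followed at 24 h.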
# [15] = UKN2_HCS_IMR90_cell_viability: Viability Assessment in the University of Konstanz (UKN) Leist Lab Neural Crest Cell Migration Assay in human induced IMR90 Pluripotent Stem Cells (UKN2) (AID 2284233);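 further: cells exposed to compound for 24 h after a 24 h migration phase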
# Outline: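 After calcein-AM/Hoechst staining, viability is quantified by high-content fluorescence imaging, relative to DMSO, in iPSC (IMR90)-derived neural crest cells. Exposure lasts 24 h, starting after a 24 h migration period on PLO/laminin/fibronectin coating.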
# [16] = CCTE_Mundy_HCI_Cortical_NOG_NeuronCount: CCTE's Neurite Outgrowth Assay in rat cortical cells for Neuron Count, Mundy Lab (AID 2284236; active means hit-call score of the fitted dose curve at least 0.9, where 1 is the maximum;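 further: neurons counted by imaging betaIII-tubulin and Hoechst stained cortical cells; cells exposed to compound for about 48 hours before fixation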)
# Outline: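 Read-out: neuron number by high-content imaging of betaIII-tubulin (Alexa Fluor-488) and Hoechst-labelled rat primary cortical cells.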
# [17] = CCTE_Mundy_HCI_hNP1_Casp3_7: CCTE's Caspase-Glo 3/7 Assay in human neuroprogenitor cells for Apoptosis, Mundy Lab (AID 2284240)
# Outline: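 Apoptosis is scored by activated caspase-3/7 luminescence in WA09-derived neural progenitor cells, measured 26.5 h after chemical dosing. Values represent gain of signal relative to DMSO vehicle.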
# [18] = CCTE_Mundy_HCI_Cortical_Synap_Neur_Matur_NeuronCount: CCTE's Synaptogenesis and Neurite Maturation Assay in rat cortical cells for Neuron Count, Mundy Lab (AID 2284242; active means hit-call score of the fitted dose curve at least 0.9, where 1 is the maximum)
# Outline: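 Cortical cells from rat are plated, treated with AraC at DIV 5, and exposed to test chemicals with a media change at DIV 7. At DIV 12 they are fixed and immunostained (MAP2, synaptophysin), and imaged neuron counts are compared against DMSO controls.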
# [19] = IUF_NPC2c_oligodendrocyte_migration_120hr: Leibniz Research Institute for Environmental Medicine (IUF) 120-hour Neural Progenitor Cell Migration Assay for Oligodendrocyte Migration (NPC2c) (AID 2284297);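 further: O4-positive oligodendrocyte migration distance divided by radial glia migration distance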
# Outline: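 Human fetal neural progenitor spheres (0.3 mm) are plated on poly-D-lysine/laminin in N2 differentiation medium and exposed for 120 h, with half-medium renewal at day 3. Oligodendrocyte (O4+) migration distance comes from ICC imaging, normalised to radial glia migration.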
# [20] = IUF_NPC2a_radial_glia_migration_120hr: Leibniz Research Institute for Environmental Medicine (IUF) 120-hour Neural Progenitor Cell Migration Assay for Radial Glia Migration (NPC2a) (AID 2284298)
# Outline: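 Human fetal-cortex neural progenitor spheres (0.3 mm) plated on poly-D-lysine/laminin in N2 differentiation medium, exposed 120 h at 37C with half-medium renewal at day 3. Radial glia migration distance (um) measured from Hoechst-stained nuclei images; DMSO baseline.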
# [21] = IUF_NPC2a_radial_glia_migration_72hr: Leibniz Research Institute for Environmental Medicine (IUF) 72-hour Neural Progenitor Cell Migration Assay for Radial Glia Migration (NPC2a) (AID 2284299)
# Outline: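 Single 0.3 mm neurospheres were plated per well in N2 differentiation medium and exposed from the start of differentiation. After 72 hours, brightfield images were taken and radial glia migration from the sphere core edge was measured manually in four directions, averaged per well.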
# [22] = IUF_NPC3_neuronal_differentiation_120hr: Leibniz Research Institute for Environmental Medicine (IUF) 120-hour Neuronal Differentiation Assay (NPC3) (AID 2284301)
# Outline: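 Value is percent TUBB3-positive neurons among Hoechst-stained nuclei in the migration area, scored by trained CNN after 120 h differentiation. Primary hNPC spheres on poly-D-lysine/laminin, N2 medium, continuous dosing from day 0, half-refeed day 3; DMSO reference.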
# [23] = IUF_NPC4_neurite_length_120hr: Leibniz Research Institute for Environmental Medicine (IUF) 120-hour Neuronal Morphology Assay for Neurite Length (NPC4) (AID 2284302)
# Outline: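 Neurite length, the mean in um across TUBB3-stained neurons, is derived by skeletonization of high-content images after 120 h differentiation. Compound exposure, 7 concentrations plus solvent control, ran from plating of hNPC spheres on poly-D-lysine/laminin, with medium half-replaced on day 3.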
# [24] = IUF_NPC5_oligodendrocyte_differentiation_120hr: Leibniz Research Institute for Environmental Medicine (IUF) 120-hour Oligodendrocyte Differentiation Assay (NPC5) (AID 2284304; active means hit-call score of the fitted dose curve at least 0.9, where 1 is the maximum;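 further: primary human fetal neural progenitor spheres plated to migrate and differentiate; share of O4-positive cells among Hoechst nuclei found by CNN image analysis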)
# Outline: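 Human fetal neural progenitor spheres (0.3 mm) plated on poly-D-lysine/laminin in N2 differentiation medium and exposed for 120 h at 7 concentrations, with half-medium renewal at day 3. O4-positive cells identified by CNN, expressed as percent of Hoechst nuclei.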
# [25] = IUF_NPC2-5_cytotoxicity_72hr: Cytotoxicity Assessment at 72 hours in the Leibniz Research Institute for Environmental Medicine (IUF) Neural Progenitor Cell Migration and Differentiation Assay for Cytotoxicity (NPC2-5) (AID 2284306; active means hit-call score of the fitted dose curve at least 0.9, where 1 is the maximum;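 further: LDH release into supernatant measured by resorufin fluorescence marking membrane damage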)
# Outline: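 Membrane-integrity cytotoxicity at 72 h, read as LDH-driven resorufin fluorescence in supernatant. hNPC spheres from fetal cortex differentiate on coated plates in N2 medium, 37C, 5% CO2; seven serial compound concentrations plus solvent control (DMSO ≤0.1%).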
# [26] = IUF_NPC2-5_cytotoxicity_120hr: Cytotoxicity Assessment at 120 hours in the Leibniz Research Institute for Environmental Medicine (IUF) Neural Progenitor Cell Migration and Differentiation Assay (NPC2-5) (AID 2284307; active means hit-call score of the fitted dose curve at least 0.9, where 1 is the maximum;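 further: LDH released into supernatant as membrane damage marker via resorufin fluorescence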)
# Outline: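 Human fetal (GW 16-19) neural progenitor spheres (0.3 mm) plated on poly-D-lysine/laminin in N2 differentiation medium, exposed 120 h with half-medium renewal at day 3; 7 concentrations plus solvent control, DMSO ≤0.1%. LDH release in supernatant read by resorufin fluorescence.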
# [27] = IUF_NPC2-5_cell_number_120hr: Cell Number Assessment at 120 hours in the Leibniz Research Institute for Environmental Medicine (IUF) Neural Progenitor Cell Migration and Differentiation Assay (NPC2-5) (AID 2284308);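 further: count of Hoechst-stained nuclei in migration zone around plated human neural progenitor spheres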
# Outline: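 Human fetal neural progenitor spheres (0.3 mm) plated on poly-D-lysine/laminin in N2 differentiation medium, exposed five days across 7 concentrations with half-medium refresh at day 3. Hoechst-positive nuclei counted in migration area at 120 h, relative to DMSO.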
# [28] = IUF_NPC2-5_viability_120hr: Viability Assessment at 120 hours in the Leibniz Research Institute for Environmental Medicine (IUF) Neural Progenitor Cell Migration and Differentiation Assay (NPC2-5) (AID 2284312)
# Outline: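 Alamar blue resorufin fluorescence read after 5 days of differentiation, with compound present from day 0 and replenished at day 3. Primary hNPC spheres on laminin-coated plates, 37C; seven concentrations plus solvent control, fitted against DMSO.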
# [29] = IUF_NPC1_cytotoxicity_72hr: Cytotoxicity Assessment at 72 hours in the Leibniz Research Institute for Environmental Medicine (IUF) Neural Progenitor Cell Proliferation Assay (NPC1) (AID 2284332; active means hit-call score of the fitted dose curve at least 0.9, where 1 is the maximum;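 further: rising LDH signal means more cytotoxicity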)
# Outline: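 Membrane-integrity loss is scored from LDH released into the medium, detected as resorufin fluorescence, with activity fitted upward relative to baseline. Test material stays on human fetal-derived progenitor spheres for 72 h.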
smiles,measurement,setting,value
C[C@@H]1C[C@H]2[C@@H]3CCC4=CC(=O)C=C[C@]4(C)[C@@]3(F)[C@@H](O)C[C@]2(C)[C@@]1(O)C(=O)CO,outcome,[1],inactive
same,outcome,[2],inactive
same,AC50,[3],90.1 nM (active)
same,outcome,[4],inactive
same,outcome,[5],inactive
same,outcome,[6],inactive
same,AC50,[7],21100 nM (active)
same,outcome,[8],inactive
same,outcome,[9],inactive
same,outcome,[10],inactive
same,outcome,[11],inactive
same,outcome,[12],inactive
same,outcome,[13],inactive
same,outcome,[14],inactive
same,outcome,[15],inactive
same,outcome,[16],inactive
same,outcome,[17],inactive
same,outcome,[18],inactive
same,outcome,[19],inactive
same,outcome,[20],inactive
same,outcome,[21],inactive
same,outcome,[22],inactive
same,outcome,[23],inactive
same,outcome,[24],inactive
same,outcome,[25],inactive
same,AC50,[26],24 nM (active)
same,outcome,[27],inactive
same,outcome,[28],inactive
same,outcome,[29],inactive
